According to the supplement of paper PMC13380429:
Unmarked numbers belong to inactive results.

Tested on: Vero E6 infected with SARS-CoV-2
Assay: inhibition of SARS-CoV-2 cytopathic effect; higher = more antiviral protection, active = above 15
Conditions: 48 h

SMILES	inhibition of SARS-CoV-2 cytopathic effect (1 nM) [%]	inhibition of SARS-CoV-2 cytopathic effect (8.33 nM) [%]	inhibition of SARS-CoV-2 cytopathic effect (100 nM) [%]	inhibition of SARS-CoV-2 cytopathic effect (833.33 nM) [%]	inhibition of SARS-CoV-2 cytopathic effect (10000 nM)
CCC(C)n1ncn(-c2ccc(N3CCN(c4ccc(OCC5COC(Cn6cncn6)(c6ccc(Cl)cc6Cl)O5)cc4)CC3)cc2)c1=O (stereo not given) [itraconazole]	2.52	7.17	2.54	-1.78	-7.27%
CCn1c(O)nnc1-c1ccc(Cl)cc1 [5-(4chlorophenyl)-4-ethyl-2,4-dihydro-3H-1,2,4-triazol-3-one]	-1.14	-2.31	-1.83	0.79	0.03%
CCCN1C[C@H](CSC)C[C@@H]2c3cccc4[nH]cc(c34)C[C@H]21 [pergolide]	-0.15	-0.75	0.68	0.65	-1.92%
O=C(O)CC1CC(c2ccccc2)=NO1 (stereo not given)	-0.73	0.07	-0.78	2.86	0.36%
CC(C(=O)O)c1ccc2c(c1)CC(=O)c1ccccc1S2 (stereo not given) [zaltoprofen]	1.83	2.8	3.97	0.28	1.17%
CC(C)(C)n1nc(-c2cccc3ccccc23)c2c(N)ncnc21 [1-naphthyl-PP1]	0.05	1.77	1.73	1.24	-4.31%
O=C(c1ccc(Cl)cc1)N(Cc1ccccc1)C1CCCCC1	-1.58	-1.87	1.24	-0.21	-2.35%
Nc1nc2ccc(Cl)cc2c2nc(-c3ccco3)nn12	3.02	1.43	-1.65	-3.37	1.46%
CCOC(=O)CCC(=O)O[C@H]1[C@H](O[C@@H]2[C@@H](C)[C@H](O[C@H]3C[C@@](C)(OC)[C@@H](O)[C@H](C)O3)[C@@H](C)C(=O)O[C@H](CC)[C@@](C)(O)[C@H](O)[C@@H](C)C(=O)[C@H](C)C[C@@]2(C)O)O[C@H](C)C[C@@H]1N(C)C [erythromycin-ethylsuccinate]	0.01	0.11	0.57	0.29	-0.24%
CN(C)[C@@H]1C(O)=C(C(N)=O)C(=O)[C@@]2(O)C(O)=C3C(=O)c4c(O)cccc4[C@@](C)(O)[C@H]3[C@H](O)[C@@H]12 [oxytetracycline]	-0.32	-3.1	-1.01	-0.96	-0.98%
CC1=C(/C=C/C(C)=C/C=C/C(C)=C/C(=O)O)C(C)(C)CCC1 [tretinoin]	1	-1.08	-0.09	2.67	7.6%
COc1ccccc1CN[C@H]1CCCN[C@H]1c1ccccc1	-0.59	-1.96	2.38	-1.82	-3.19%
CCC(=O)O[C@@H]1CC(=O)O[C@H](C)C/C=C/C=C/[C@H](OC(C)=O)[C@H](C)C[C@H](CC=O)[C@H](O[C@@H]2O[C@H](C)[C@@H](O[C@H]3C[C@@](C)(OC(C)=O)[C@@H](OC(=O)CC)[C@H](C)O3)[C@H](N(C)C)[C@H]2O)[C@H]1OC [miocamycin]	2.92	1.39	1.33	3.25	-2.09%
CC(=O)Nc1cccc(Nc2ncnc(N3CCC(OCc4ccc(OC(F)(F)F)cc4)CC3)n2)c1C	0.94	-3.45	-5.16	-2.26	1.6%
NC(=O)N1c2ccccc2C=Cc2ccccc21 [carbamazepine]	-2.53	-2.53	-0.42	-3.09	-3.17%
COc1c(Nc2ccc(S(C)(=O)=O)nc2C)ncnc1OC1CCN(C(=O)OC(C)C)CC1	-1.98	0.8	0.06	-1.17	-1.76%
CCNC(=O)N1CCN(CCCC(c2ccc(F)cc2)c2ccc(F)cc2)CC1 [amperozide]	-5.99	-8.04	-8.94	-7.67	-9.06%
CNCC(=O)O [sarcosine]	0.02	0.73	0.05	2.03	0.53%
Cc1cc(CN2CCN(c3c(Br)cnc4nc(-c5ccc(N6CCN(C)CC6)cc5)[nH]c34)CC2)no1	-1.63	-1.4	-0.54	-5	-6.41%

SMILES	inhibition of SARS-CoV-2 cytopathic effect (1 nM) [%]	inhibition of SARS-CoV-2 cytopathic effect (8.33 nM) [%]	inhibition of SARS-CoV-2 cytopathic effect (100 nM) [%]	inhibition of SARS-CoV-2 cytopathic effect (833.33 nM) [%]	inhibition of SARS-CoV-2 cytopathic effect (10000 nM)
CC(C)(C)NC[C@H](O)COc1nsnc1N1CCOCC1 [timolol]	-1.77	0.61	-1.85	3.77	0.96%
O=C1c2ccccc2S(=O)(=O)N1CCCCN1CCN(c2ncccn2)CC1 [ipsapirone]	4.62	2.92	-3.31	1.74	0.15%
Cc1c(I)c(=O)n(-c2ccccc2)n1C [iodoantipyrine]	-0.48	-2.57	-0.75	-0.95	1.55%
CC(=O)OCC(=O)NCCCOc1cccc(CN2CCCCC2)c1 [roxatidine-acetate]	-0.88	2.22	-0.37	1.86	2.34%
CC(C)[C@H]1CC[C@H](C(=O)N[C@H](Cc2ccccc2)C(=O)O)CC1 [nateglinide]	0.56	2.28	0.38	1.09	1.33%
CCS(=O)(=O)c1cccc(-c2cc(C(=O)NC3CCN(C)CC3)c(C)c3[nH]c4ncc(C)cc4c23)c1	3.23	0.63	1.19	-0.44	-2.17%
CC(=O)[O-].CC(=O)[O-].N.NC1CCCCC1.[Cl-].[Cl-].[Pt+4] [satraplatin]	3.89	-0.13	2.26	1.69	23.8% (active)
Oc1ccc(Nc2nc(-c3ccc(Cl)cc3)cs2)cc1	0.33	0.67	2.65	1.03	3.81%
CCCCOC(=O)c1cc2c(cn1)[nH]c1ccccc12 [beta-CCB]	-1.28	-1.62	-0.04	-2.91	-5.4%
COC(=O)Nc1ccc2[nH]cc(CCNC(C)=O)c2c1	-2.08	-0.32	-1.52	-7.74	-1.85%
COc1ccc2[nH]c([S@@+]([O-])Cc3ncc(C)c(OC)c3C)nc2c1 [esomeprazole]	-1.94	-1.72	-0.5	-0.9	0.21%
Cc1cc(-n2c(=O)[nH]c(=O)n(C)c2=O)ccc1Oc1ccc(SC(F)(F)F)cc1 [toltrazuril]	1.91	-0.85	1.02	-10.3	-0.06%
Cc1ncc(CO)c(CO)c1O [pyridoxine]	-15.8	-9.76	-7.58	-12.7	-14.1%
N[C@@H](Cn1oc(=O)[nH]c1=O)C(=O)O [L-quisqualic-acid]	-3.6	3.03	2.21	-1.93	0.17%
CN1CCc2cc(Cl)c(O)cc2[C@@H](c2ccccc2)C1	10.5	6.47	7.29	2.11	-0.78%
COc1cc2ncnc(Nc3cccc(Cl)c3F)c2cc1OC(=O)N1CCN(C)C[C@H]1C	1.89	2.48	-1.03	-2.96	-9.49%
O=C(NC(NC(=S)Nc1ccc(F)c([N+](=O)[O-])c1)C(Cl)(Cl)Cl)C(c1ccccc1)c1ccccc1 (stereo not given)	-2.82	-2.75	0.28	-7.06	-5.53%
CCCCOc1cc(C(=O)NCCN(CC)CC)c2ccccc2n1 [cinchocaine]	-2.14	-0.71	1.11	3.8	0.77%
C/C=C1/[C@H](O[C@@H]2O[C@H](CO)[C@@H](O)[C@H](O)[C@H]2O)OC=C(C(=O)OC)[C@H]1CC(=O)OCCc1ccc(O)c(O)c1 [oleuropein]	0.9	-0.2	-0.09	0.43	0.52%
